Reference: PubChem BioAssay AID504941 (Broad Institute, 2011)
In all, about 1,200 compounds went through this assay and about 170 (14%) were called active. How the calls were made is not given here. Only a sample is shown. Potency and affinity values are given separately.

Experiment: E. coli Tat export inhibitors, dose response, cherry-pick, set 2, plate reader (AID 504941)
Settings: E. coli Tat transport reporter; series mostly up to 38 µM; activity change, negative = inhibition: at the top concentration

Activity change, negative = inhibition, inactive:
COc1ccc(OC)c(NC(=O)NCc2cccnc2)c1 6.95%
CN(CC(=O)NCCN1CCOCC1)S(=O)(=O)c1ccc(Cl)cc1 0.713%
Cc1cc(=O)[nH]c(Sc2c(-c3ccccc3)c3ccccc3[nH]c2=O)n1 2.85%
CN1CCN(c2cc3c(cc2F)c(=O)c(C(=O)O)cn3CCF)CC1 -97.2%
Cc1ccc(S(=O)(=O)N2CCC(C(=O)Nc3nnc(C)s3)CC2)cc1 0.142%
CC(C(=O)NC1CCCC1)N1CCN(S(=O)(=O)c2ccc(C(C)(C)C)cc2)CC1 (stereo not given) -20.3%
O=C(CCSc1nnc(-c2ccco2)o1)N1CCOCC1 -14.4%
CCc1ccc(-c2cc(C(=O)Nc3ccc(S(=O)(=O)NC(C)=O)cc3)c3ccccc3n2)cc1 -2.02%
CC(=O)c1ccc(NC(=O)C2CCCN2S(=O)(=O)c2cccc3cccnc23)cc1 (stereo not given) 16.2%
CN(c1ccccc1)S(=O)(=O)c1cccc(NC(=O)CN2C(=O)NC3(CCCC3)C2=O)c1 -4.76%
CC1(C)C2CCC1(C)C(NC(=O)/C=C/c1ccccc1)C2 (stereo not given) 3.31%
COc1ccc(Nc2nc3ccccc3nc2-n2nc(C)cc2C)cc1 13.7%
COc1ccccc1NC(=S)NC(=O)C(C)C 23.3%
COc1cc(NC(=O)C2CCCCC2)c(OC)cc1NC(=O)c1ccco1 -1.98%
Cc1ccc(-c2cc(C(F)F)n3ncc(C(=O)Nc4ccc(S(=O)(=O)Nc5ccccc5C)cc4)c3n2)cc1 -1.66%
Oc1c(Cl)cc(Cl)cc1C1Nc2ccccc2-n2cccc21 (stereo not given) -22.8%
O=C(Nc1ccc2c(c1)OCCO2)C1CCCN(S(=O)(=O)c2cccnc2)C1 (stereo not given) 11.9%
O=C(c1cccnc1)C1CCCN(Cc2nc(Cc3ccccc3)no2)C1 (stereo not given) 2.5%
CN1CCN(c2ccc(S(=O)(=O)N3CCCCC3)cc2NC(=O)c2cccc([N+](=O)[O-])c2)CC1 -5.17%
COc1c2ccoc2nc2c(OC)c(OC[C@@H](O)C(C)(C)O)ccc12 27.5%
Cc1ccnc(SCC(=O)c2cccs2)n1 -5.46%
CC(=O)c1cc(CN2CCN(C3CCCCC3)C(CCO)C2)cs1 (stereo not given) 5.91%
O=C1/C(=C/c2cccnc2)Oc2cc(OS(=O)(=O)c3ccccc3)ccc21 19.7%
COc1cccc(NC(=O)c2cccc(C(=O)Nc3cccc(OC)c3)n2)c1 -9.91%
Cc1ccc(S(=O)(=O)NC(C)(C)CSc2nnc(Nc3ccccc3)s2)cc1 -11.6%
CN1CCC(=NNC(=O)C(=O)Nc2cccc(Br)c2)CC1 25.9%
Cc1ccc(C)c(NC(=O)CN(C)C(=O)c2cccc(S(=O)(=O)N(C)C)c2)c1 8.53%
Cc1ncc(CN2CCN(CCC(C)C)C(CCO)C2)s1 (stereo not given) 8.33%
COc1ccc(C(=O)NC2(C(F)(F)F)C(=O)Nc3c2c(=O)[nH]c(=O)n3CCc2ccc(OC)c(OC)c2)cc1 (stereo not given) 0.11%
CC(C)OCC(O)CN1CCN(CC(O)COc2ccc3c(c2)OCO3)CC1 (stereo not given) 10.6%
CCCCN(C)C(=O)c1cc2cc([N+](=O)[O-])cc(OC)c2oc1=O 8.79%
Cc1cccc(N(CC(=O)NC2CCCC2)C(=O)CCCC(=O)Nc2ccccn2)c1 2.32%
CCCCn1c(N)c(N(CCOC)C(=O)COC(=O)C(C)Oc2ccc(Cl)cc2)c(=O)[nH]c1=O (stereo not given) 21%
O=C(Nc1nnc(S(=O)(=O)N2CCCCCC2)s1)c1ccccc1Br -23.6%
C=CCn1c(SCC(=O)NCc2ccc3c(c2)OCO3)nnc1-c1cccnc1 7.67%
COC(=O)C[C@H]1c2cc(F)cc(F)c2S(=O)(=O)N1C1CCN(Cc2ccccc2)CC1 1.35%
NC(=O)C1CCN(C(=O)c2ccco2)CC1 -11.7%
NC(=O)C1CCN(C(=O)CSc2nc3ccccc3o2)CC1 12.3%
O=C(CCc1nc2cccnc2n1Cc1ccccc1)N1CCOCC1 0.529%
O=C(CCSc1ccccc1)N1CCN(C(=O)c2ccco2)CC1 -12.1%
CN(Cc1ccccc1)c1ncnc2sccc12 1.04%
COC(=O)c1sccc1NC(=O)c1ccc2c(c1)OCO2 12.6%
Cc1ccccc1C(=O)N1CCN(c2ccc(NC(=S)NC(=O)c3cccs3)cc2)CC1 17.9%
Cc1ccccc1C(=O)N1CCC(C(=O)Nc2ccccc2Cl)CC1 18.5%
O=C(CC1SCCNC1=O)Nc1cccc(Cl)c1 (stereo not given) 6.89%
COc1cccc(CN2CCN(Cc3cc(OC)c(OC)cc3[N+](=O)[O-])CC2)c1 2.59%
COc1ccc(CCN2C(=O)CC(NNC(=O)c3ccc(F)cc3)C2=O)cc1OC (stereo not given) 4.71%
Cc1cc(C(=O)NNC(=O)c2ccc(F)cc2)c(C)s1 26.3%
Cc1nc(Cl)c(C(=O)NCc2ccccc2)c(C)c1Cl -2.15%
Cc1nn(Cc2ccccc2)c(C)c1NC(=O)c1noc2c1CCc1ccccc1-2 15.8%
CCOc1cccc(=O)c2c(C)n(-c3ccc(C(=O)O)cc3)c(C)c12 14.2%
O=C(CCCc1ccccc1)Nc1ccc2c(c1)OCCO2 9.47%
O=C(O)CC(NCc1ccco1)C(=O)OCCc1ccccc1 (stereo not given) 26.3%
Cc1cc(C)c2oc(=O)cc(CN3CCN(Cc4ccc5c(c4)OCO5)CC3)c2c1 4.31%
CCOC(=O)[C@H]1[C@H]2COc3ccc(Cl)cc3[C@@H]2N2C(=O)[C@H](C)NC(=O)[C@@]12C -1.43%
C[C@H]1NC(=O)[C@@]2(C)[C@@H](c3ccccc3)[C@H]3COc4ccccc4[C@H]3N2C1=O 15.3%
CC(=O)c1c(C)[nH]c(C(=O)CSc2nnc3ccccn23)c1C -0.324%
CC(=O)Oc1ccc2c(c1)OC(c1ccccc1)CC21CC(C)(C)NC(=S)N1 (stereo not given) 15.6%
C=CCC[C@H](Cc1ccc(F)cc1)C(=O)OC[C@@H](C)NC(=O)[C@H](CC=C)CC(=O)NCCO -6.43%
Nc1nc2n(n1)C(c1cccc(Br)c1)CC(c1ccccc1)N2 (stereo not given) 23%
CC(Oc1ccc2c(-c3ccccc3)cc(=O)oc2c1)C(=O)NCCCN1CCOCC1 (stereo not given) 12.1%
COc1ccccc1N1CCN(CC(=O)Nc2ccc3c(c2)OCCO3)CC1 12.1%
COc1cccc(CNC(=O)CN2C(=O)CCSc3ccc(S(=O)(=O)N4CCCC4)cc32)c1 -15.2%
Cc1ccc(NC(=S)NCCC2=CCCCC2)cc1 12.6%
O=C(NCc1ccccc1)c1ccc(CS(=O)(=O)c2ccccc2)o1 16.7%
CCC1CCCCN1Cc1nc2c(c(=O)n(C)c(=O)n2C)n1CCCc1ccccc1 (stereo not given) -2%
Cc1onc(C(=O)NCc2ccc(F)cc2)c1[N+](=O)[O-] -1.08%
O=C(CCC1CCCCC1)NCCN1CCOCC1 -15.1%
COCCCN=C(c1ccco1)n1c(=S)nc(-c2ccco2)n(CCCOC)c1=S 3.59%
O=C(CN1CCC(c2nc3ccccc3s2)CC1)NCc1cccs1 12.7%
O=C(Nc1ccc(C(=O)O)cc1)/C(=C\C=C\c1ccccc1)NC(=O)c1ccccc1Br -14.1%
O=C(Nc1cc(S(=O)(=O)N2CCOCC2)ccc1N1CCCC1)c1ccc(Cl)cc1 2.62%
Cc1cc(Oc2nc3c(C)cccn3c(=O)c2/C=C(\C#N)S(=O)(=O)c2ccc(Cl)cc2)ccc1Cl 2.58%
CCOC(=O)C1=C(C)Nc2ncnn2C1c1cc(Br)ccc1F (stereo not given) 5.94%
COc1ccc(NC(=O)C2CCN(Cc3cnn(-c4ccccc4)c3-n3cccc3)CC2)cc1OC 21%
Cc1ccn(C(=O)c2ccc(NC(=O)C3CC3)cc2)n1 -12.2%
O=C(CSc1cccc2cccnc12)N/N=C/c1ccncc1 35.7%
Clc1ccccc1CSc1nnc(-c2cccnc2)n1Cc1ccco1 -3.85%
CCN(CC)CC(=O)Nc1ccc(C)cc1C(=O)c1ccccc1 6.54%
COc1ccccc1NC(=O)NCCCCc1ccccc1 -5.9%
COc1ccc(CCNCC(O)COc2c(C)cccc2C)cc1OC (stereo not given) 2.06%
COCCNc1nc(N)c([N+](=O)[O-])c(NCC2CCCO2)n1 (stereo not given) -13.9%
CCOC(=O)c1sc(-c2ccccc2)cc1NC(=O)Nc1ccc([N+](=O)[O-])cc1 12.2%
O=C1c2cccc3cccc(c23)C(=O)N1CC1CCN(CC(O)COc2ccc3ccccc3c2)CC1 (stereo not given) 5.9%
Cc1cccc(OCC(O)Cn2c(=N)n(CCN3CCOCC3)c3ccccc32)c1 (stereo not given) -7%
COC(=O)COc1cccc(NC(=O)c2cccc(C)c2)c1 -3.33%
CCCc1[nH]nc2c1C(c1ccc(OC(=O)c3ccco3)cc1)C(C#N)=C(N)O2 (stereo not given) 1.36%
O=C1c2ccccc2NC(c2ccc(Cl)cc2Cl)N1O (stereo not given) 58.2%
CCOc1cc(/C=N/NC(=O)C(=O)NCc2cccnc2)ccc1O -1.14%
S=c1[nH]nc(-c2cccnc2)n1C1CCCCC1 0.199%
O=S(=O)(NC1CCCCC1)c1ccc(Cl)s1 6.67%
CCC(C)OC1OC(CO)C(O)C(O)C1NC(C)=O (stereo not given) 0.148%
C[C@@H]1C(c2ccc(F)cc2)=NN(c2ccccc2)[C@H]1C(=O)N1CCOC1=O 12.3%
O=C(Nc1ccccc1F)C1CCN(C(=O)Cc2ccccc2)CC1 -21.2%
CCN(CC)S(=O)(=O)N1CCC(C(=O)NC2CCCC2)CC1 1.37%
CCOc1cc(C(=O)N2CCCN(C)CC2)cc(OCC)c1OCC 17.2%
COC(=O)c1sc(NC(=O)CSc2nnnn2-c2ccc(C)cc2C)nc1C 13.6%
CN1CC(c2ccccc2Cl)C2(COc3ccccc3C2=O)C12C(=O)Nc1ccccc12 (stereo not given) 39.1%
CC1(C)c2ccccc2N2CC(=O)NC21/C=C/c1ccco1 (stereo not given) 29.5%
CCc1ccc(C(=O)Nc2ccc(S(=O)(=O)Nc3nc(C)cc(C)n3)cc2)o1 5.66%
Cc1ccc2nc(C(=O)O)c(C(=O)O)nc2c1 18.6%
O=C(Cn1c(=O)oc2cc(S(=O)(=O)N3CCc4ccccc43)ccc21)N1CCCCC1 0.63%
O=C(Cn1nnc(-c2ccccc2)n1)N/N=C/c1cccc([N+](=O)[O-])c1O 35%
COc1ccccc1N(CC(=O)NC1CCCC1)C(=O)c1csnn1 25.7%
Cc1cc(=O)oc2cc(OCC(=O)OCC(=O)N3CCc4ccccc43)ccc12 0.129%
